The values below come from PMC8384837, “Expanding the binding specificity for RNA recognition by a PUF domain”.

Residue numbers refer to the chain shown, from its start.

Common to all, as to assay: yeast three-hybrid, YBZ-1, SC-Leu-His + 0.5 mM 3-AT, 4 days
Conditions in all cases: tags: N-Gal4 AD-HA kept; label: inside an RPR1-promoter hybrid RNA with tandem MS2 sites; ssRNA

In assay [1] the target is PUM1 PUF domain R4-DHR (Homo sapiens, UniProt Q14671 828-1176, N971D;Q975R). The method in brief:
(§1)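 Each repeat of the Pumilio-1 PUF domain was randomized at its three base-contacting residues, and these libraries were co-expressed from a centromeric plasmid with matching RNA elements in strain YBZ-1. After four days on SC-Leu (input) or SC-Leu-His + 0.5 mM 3-AT (selection), the repeat regions were PCR-amplified and Illumina-sequenced. The interaction score compares variant frequency between input and selection as a log change, computed in log2 with a pseudocount of 1 for absent variants.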

Assay [2] has as its target PUM1 PUF domain R4-PFQ (Homo sapiens, UniProt Q14671 828-1176, N971P;H972F). In a few lines:
as §1

Assay [3] concerns the target PUM1 PUF domain R3-DFL (Homo sapiens, UniProt Q14671 828-1176, C935D;R936F;Q939L). The method in brief:
as §1

The target in assay [4] is PUM1 PUF domain R5-EHR (Homo sapiens, UniProt Q14671 828-1176, C1007E;R1008H;Q1011R). The method in brief: as §1
Assay [5] addresses PUM1 PUF domain R4-ALS (Homo sapiens, UniProt Q14671 828-1176, N971A;H972L;Q975S). In a few lines:
as §1

Assay [6] has as its target PUM1 PUF domain R3-CPT (Homo sapiens, UniProt Q14671 828-1176, R936P;Q939T). In a few lines:
as §1

Assay [7] deals with T1, PUM1 PUF domain R6-SWR (Homo sapiens, UniProt Q14671 828-1176, N1043S;Y1044W;Q1047R).
T1 sequence: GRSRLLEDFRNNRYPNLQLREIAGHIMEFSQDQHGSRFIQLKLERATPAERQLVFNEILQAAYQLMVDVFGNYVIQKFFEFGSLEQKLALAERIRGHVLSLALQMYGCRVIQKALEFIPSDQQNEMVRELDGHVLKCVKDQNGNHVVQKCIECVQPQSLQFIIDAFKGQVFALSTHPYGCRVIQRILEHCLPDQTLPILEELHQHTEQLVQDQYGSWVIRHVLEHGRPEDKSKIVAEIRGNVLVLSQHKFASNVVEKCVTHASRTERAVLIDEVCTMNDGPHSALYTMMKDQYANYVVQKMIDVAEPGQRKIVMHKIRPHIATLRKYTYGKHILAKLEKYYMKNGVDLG
The method in brief:
as §1

Assay [8] addresses T2, PUM1 PUF domain R6-CYT (Homo sapiens, UniProt Q14671 828-1176, N1043C;Q1047T).
T2 sequence: T1 sequence with S216C, W217Y, R220T
The method in brief:
as §1

For assay [9], the target named is PUM1 PUF domain R1-KLS (Homo sapiens, UniProt Q14671 828-1176, S863K;R864L;Q867S). The method in brief: as §1
In assay [10] the target is PUM1 PUF domain R5-GVR (Homo sapiens, UniProt Q14671 828-1176, C1007G;R1008V;Q1011R). The method in brief:
as §1

Assay [11] addresses PUM1 PUF domain R5-KLH (Homo sapiens, UniProt Q14671 828-1176, C1007K;R1008L;Q1011H). In a few lines: as §1
Assay [12] addresses PUM1 PUF domain R3-SEE (Homo sapiens, UniProt Q14671 828-1176, C935S;R936E;Q939E). The method in brief: as §1
Assay [13] deals with PUM1 PUF domain R3-LRT (Homo sapiens, UniProt Q14671 828-1176, C935L;Q939T). The method in brief:
as §1

Assay [14] has as its target PUM1 PUF domain R3-GFP (Homo sapiens, UniProt Q14671 828-1176, C935G;R936F;Q939P). In a few lines:
as §1

Assay [15] deals with PUM1 PUF domain R8-RYA (Homo sapiens, UniProt Q14671 828-1176, N1122R;Q1126A). In a few lines:
as §1

Assay [16] deals with PUM1 PUF domain R7-LHG (Homo sapiens, UniProt Q14671 828-1176, S1079L;N1080H;E1083G). The method in brief:
as §1

In the case of “GGCUAGAACUAGUGGAUCCCCCGGCGCCCGGCGGCUCGAGCCCGGGUAAGUGUACAUAGUCUGCAUGCCGCCGGGCGCCAUGCCUGCAGGUCGACUCUAGAAAACAUG”, in assay [1], the binding signal is 6.79 log2 enrichment (interaction score).

Consider “GGCUAGAACUAGUGGAUCCCCCGGCGCCCGGCGGCUCGAGCCCGGGUAAGUGUAUAUAGUCUGCAUGCCGCCGGGCGCCAUGCCUGCAGGUCGACUCUAGAAAACAUG”, for which the figures for the binding signal in assay [1] and in assay [2] were 4.76 log2 enrichment (interaction score) and 5.54 log2 enrichment (interaction score), respectively.

With “GGCUAGAACUAGUGGAUCCCCCGGCGCCCGGCGGCUCGAGCCCGGGUAAGUGUAAAUAGUCUGCAUGCCGCCGGGCGCCAUGCCUGCAGGUCGACUCUAGAAAACAUG”, the binding signal was 2.6 log2 enrichment (interaction score) in [3]; 3.38 log2 enrichment (interaction score) in assay [4]; 4.11 log2 enrichment (interaction score) in [5]; 2.54 log2 enrichment (interaction score) in [6]; 8.07 log2 enrichment (interaction score) in [7].

Take “GGCUAGAACUAGUGGAUCCCCCGGCGCCCGGCGGCUCGAGCCCGGGUAAGUGAAAAUAGUCUGCAUGCCGCCGGGCGCCAUGCCUGCAGGUCGACUCUAGAAAACAUG”: in [8], the binding signal was 3.1 log2 enrichment (interaction score).

“GGCUAGAACUAGUGGAUCCCCCGGCGCCCGGCGGCUCGAGCCCGGGUAAGUGUAAAUCGUCUGCAUGCCGCCGGGCGCCAUGCCUGCAGGUCGACUCUAGAAAACAUG”: the binding signal in assay [9] is 3.97 log2 enrichment (interaction score).

For the sequence “GGCUAGAACUAGUGGAUCCCCCGGCGCCCGGCGGCUCGAGCCCGGGUAAGUGUUAAUAGUCUGCAUGCCGCCGGGCGCCAUGCCUGCAGGUCGACUCUAGAAAACAUG”, the binding signal in [10] is 1.75 log2 enrichment (interaction score).

Consider “GGCUAGAACUAGUGGAUCCCCCGGCGCCCGGCGGCUCGAGCCCGGGUAAGUGUCAAUAGUCUGCAUGCCGCCGGGCGCCAUGCCUGCAGGUCGACUCUAGAAAACAUG”, for which the binding signal in assay [10] is 5.93 log2 enrichment (interaction score); in [11], 2.85 log2 enrichment (interaction score).

Consider “GGCUAGAACUAGUGGAUCCCCCGGCGCCCGGCGGCUCGAGCCCGGGUAAGUGUAAGUAGUCUGCAUGCCGCCGGGCGCCAUGCCUGCAGGUCGACUCUAGAAAACAUG”, for which the binding signal in [12] was 2.43 log2 enrichment (interaction score); in assay [13], 4.37 log2 enrichment (interaction score).

For “GGCUAGAACUAGUGGAUCCCCCGGCGCCCGGCGGCUCGAGCCCGGGUAAGUGUAAUUAGUCUGCAUGCCGCCGGGCGCCAUGCCUGCAGGUCGACUCUAGAAAACAUG”, the binding signal in assay [13] is 1.36 log2 enrichment (interaction score); in [14], 4.82 log2 enrichment (interaction score); in [6], 1.02 log2 enrichment (interaction score).

Take “GGCUAGAACUAGUGGAUCCCCCGGCGCCCGGCGGCUCGAGCCCGGGUAAGCGUAAAUAGUCUGCAUGCCGCCGGGCGCCAUGCCUGCAGGUCGACUCUAGAAAACAUG”: in assay [15], the binding signal was 6.7 log2 enrichment (interaction score).

Regarding “GGCUAGAACUAGUGGAUCCCCCGGCGCCCGGCGGCUCGAGCCCGGGUAAGUUUAAAUAGUCUGCAUGCCGCCGGGCGCCAUGCCUGCAGGUCGACUCUAGAAAACAUG”, in assay [16], the binding signal is 4.5 log2 enrichment (interaction score).

Consider “GGCUAGAACUAGUGGAUCCCCCGGCGCCCGGCGGCUCGAGCCCGGGUAAGUCUAAAUAGUCUGCAUGCCGCCGGGCGCCAUGCCUGCAGGUCGACUCUAGAAAACAUG”, for which, in assay [16], the binding signal is 3.19 log2 enrichment (interaction score).

In the case of “GGCUAGAACUAGUGGAUCCCCCGGCGCCCGGCGGCUCGAGCCCGGGUAAGUGCAAAUAGUCUGCAUGCCGCCGGGCGCCAUGCCUGCAGGUCGACUCUAGAAAACAUG”, the binding signal in [7] was 7.3 log2 enrichment (interaction score).
